Our source for the Potency values is PubChem BioAssay (NCATS).

Structures are written as SMILES. Inconclusive results are not listed. Active and inactive are the calls of the source. Calls follow the shape of the dose curve; as a rule, active = well fitted inhibition curve with a large enough effect; inconclusive = small, poorly fitted or top-dose-only effect; inactive = no such curve, though single readings can be large or run the other way.
Potency is read from the fitted curve at half-maximal effect.

The experiment is described as follows: qHTS assay to identify inhibitors of the type 1 interferon - major histocompatibility complex class I in skeletal muscle: Counter screen cell viability and HiBit confirmation (AID 1347412). Also: nearly all actives have a fitted effect of over 60% in size. The settings on record: iHSKM muscle cells + IFN-b, HiBiT or CellTiter-Glo, 24 h; HiBiT. The method in brief: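 After 24 h with human IFN-beta (4 ng/ml) and compound titrations (top 46 uM final, 1:3, 12 points), HLA-B HiBit myoblasts were lysed for either Nano-Glo HiBiT luminescence or CellTiter Glo viability on paired plates.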
Turning to `Nc1ncnc2c1c(-c1cccc(OCc3ccccc3)c1)cn2C1CC(CN2CCC2)C1` (centres undefined), the Potency is 22.2 µM (active).
In the case of `CC1(C)CC(=O)c2c(C(F)(F)F)nn(-c3ccc(C(N)=O)c(NC4CCC(O)CC4)c3)c2C1` (centres undefined) it was 0.0701 µM (active); in that of `CC(C)Oc1cc(Nc2nc(N[C@@H](C)c3ccc(F)cn3)ncc2Cl)[nH]n1`, 9.91 µM (active); in that of `Cc1cccc(Nc2nc(N[C@@H]3CCCC[C@H]3N)ncc2C(N)=O)c1`, 15.7 µM (active).
For `COc1cc2nccc(Oc3ccc(NC(=O)Nc4ccc(F)cc4F)c(F)c3)c2cc1OC`, the Potency is 8.83 µM (active).
For the molecule `CC1(COc2ccc3c(c2)ncn3-c2ccc3cccc(N4CCC(N)CC4)c3n2)COC1`, the Potency was 3.52 µM (active).
`COc1ccc(-c2cc3nccn3c(Nc3ncccc3C(N)=O)n2)cc1OC`: the Potency is 7.87 µM (active).
In the case of `Cc1cnc(Nc2cccc(CN3CCOCC3)c2)nc1Nc1cccc(S(=O)(=O)NC(C)(C)C)c1`, the Potency was 7.01 µM (active).
As for `COc1c(C)cnc(Cn2cnc3c(Cl)nc(N)nc32)c1C`, the Potency was 0.222 µM (active).
